PvdQ inh: blocks Pseudomonas aeruginosa PvdQ acylase activity; actives 0.063% (n = 340,000); inhibition, % at 10 µM; purified PvdQ acylase, fluorescence plate reader; AID 488965; in the data active = inhibition above about 30%, passing the limit was not always enough
ERAP1 HTS inh: inhibitors of human ERAP1 aminopeptidase; actives 0.15% (n = 340,000); inhibition, % at 10.7 µM; Q9NZ08; recombinant ERAP1, Leu-AMC fluorescence, 60 min;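 active = mean replicate inhibition of at least 30%, or all replicates individually reaching that 30% level; inactive = mean below 30% and not every replicate reaching it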
Ecoli rRNA inh: inhibitors of bacterial rRNA selective over humanized ribosomes; E. coli WT GFP vs humanized-ribosome RFP mutants, fluorescence, 24 h; active compounds read low; DMSO median 0, no signal -100; GFP signal change (wild-type ribosome), % (no concentration beside the values); actives 1.6% (n = 350,000); AID 720706;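 active = significant combined selectivity score with lowered wild-type GFP, culture density cut under 30%, mutant RFP and density less affected; inactive = any of these conditions unmet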
ARNT TACC3 PPI: disruptors of human ARNT/TACC3 interaction; Q9Y6A5; AlphaScreen His-ARNT PAS-B/GST-TACC3 binding, luminescence; TACC3 fragment carries E629A point mutation; AID 623870; actives 0.66% (n = 390,000); inhibition, % at 9.99 µM;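 active = mean inhibition of replicates at least 50% and at least half of replicates each reaching 50%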
CFTR F508del cor: CFTR F508del correction in bronchial cells | CFBE cells, YFP halide quenching; stimulated with forskolin plus potentiator P3; % fluorescence drop versus neutral controls | activity (quench increase), % at 7.58 µM | actives 0.36% (n = 350,000);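 active = mean added fluorescence quench of at least 8% versus neutral control, with both replicates also reaching 8%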;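 also: cells transiently co-express mutant CFTR-F508del with the halide-sensitive YFP; corrector assay measuring rescue of mutant channel to the surface after 24 h compound exposure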
Of the large screens only hits and unclear results are named; the others gave an inactive call. Hits are enriched below; roughly 2.1% of the tested compounds scored in any of these assays.

CCC(=O)N(C)C[C@H]1Oc2cc(C3=CCCC3)ccc2S(=O)(=O)N([C@@H](C)CO)C[C@@H]1C	none (no result: PvdQ inh)
COc1ccccc1N(C)S(=O)(=O)c1ccc(C(=O)Nc2cccc(Br)c2)cc1	Ecoli rRNA inh -34
O=C(Nc1ccccc1F)N1CC(=O)N2[C@H](CO)[C@H](c3ccc(C#CC4CCCC4)cc3)[C@@H]2C1	none (no result: PvdQ inh, ERAP1 HTS inh, ARNT TACC3 PPI)
Cn1c(-c2ccccc2)cc(=NNS(C)(=O)=O)c2cc(S(=O)(=O)O)ccc21	ERAP1 HTS inh 37 (no result: PvdQ inh, ARNT TACC3 PPI)
O=C(NCC[C@H]1CC[C@@H](NS(=O)(=O)c2ccccc2)[C@@H](CO)O1)c1cc(Cl)cc(Cl)c1	none (no result: PvdQ inh)
COc1ccc(NS(=O)(=O)c2cccc(Cl)c2Cl)cc1S(=O)(=O)N1CCCCC1	Ecoli rRNA inh -35 (no result: CFTR F508del cor)
COc1ccc(NC(=O)c2ccc3[nH]c(C)c(C)c3c2)cc1	Ecoli rRNA inh -25
CCCOC(=O)Nc1nc2ccccc2o1	none (no result: ERAP1 HTS inh, Ecoli rRNA inh, CFTR F508del cor)
Cc1noc(C)c1NC(=O)Nc1ccc2c(c1)CC(=O)N([C@@H](C)CO)C[C@@H](C)[C@@H](CN(C)Cc1ccc3c(c1)OCO3)O2	none (no result: PvdQ inh)
CNC(=O)NC(=O)C(C)OC(=O)c1ccc(Cl)c(S(=O)(=O)Nc2ccc(F)cc2)c1 (stereo not given)	Ecoli rRNA inh -26 (no result: ERAP1 HTS inh)
CC(=O)c1cccc(S(=O)(=O)N2CCC(c3nc4ccccc4[nH]3)CC2)c1	none
COC(=O)c1sccc1NC(=O)c1ccc(C)cc1	none
Cc1ccc(-c2csc3ncnc(OCC(=O)NC(=O)NCc4ccco4)c23)cc1	Ecoli rRNA inh -29
O=C(COC(=O)CCC(=O)c1ccccc1)NCCc1ccccc1	none
C[C@@H]1CN([C@H](C)CO)C(=O)c2cc(NC(=O)Cc3ccccc3)ccc2O[C@@H]1CN(C)S(C)(=O)=O	CFTR F508del cor 8.0 (no result: PvdQ inh)
Nc1ccc2c3c(cccc13)C(=O)N(c1ccccc1)C2=O	CFTR F508del cor 33 (no result: ARNT TACC3 PPI)
CSc1ccc(-c2nc(CN3CCCCC3c3cccnc3)c(C)o2)cc1 (stereo not given)	Ecoli rRNA inh -21
CN(Cc1ccccn1)Cc1nc(Cc2ccccc2Cl)no1	none (no result: ARNT TACC3 PPI)
CCn1c(CCCOc2ccc(Cl)cc2Cl)n[nH]c1=S	Ecoli rRNA inh -34
C[C@@H]1CN([C@H](C)CO)C(=O)c2cc(NC(=O)Nc3cccc4ccccc34)ccc2O[C@@H](C)CCCCO[C@H]1CN(C)C	none (no result: PvdQ inh, ERAP1 HTS inh, Ecoli rRNA inh, ARNT TACC3 PPI)
COc1ccccc1NC(=O)CN1CCC(c2nc3ccccc3[nH]2)CC1	none
O=C(Cn1cnc([N+](=O)[O-])n1)N/N=C/c1ccc(O)cc1O	ARNT TACC3 PPI 63
COc1ccc(OCCSc2nc3ccccc3n2CC(=O)O)cc1	none (no result: ERAP1 HTS inh, Ecoli rRNA inh, CFTR F508del cor)
O=C(NCC(c1ccco1)N1CCc2ccccc21)c1ccccc1F (stereo not given)	none
CCn1c(COc2ccccc2)nnc1SCC(=O)Nc1cc(OC)ccc1OC	none (no result: ERAP1 HTS inh, Ecoli rRNA inh, CFTR F508del cor)
COc1ccc(CC(=O)NC(c2ccccc2)c2ccc(C)cc2)c(OC)c1 (stereo not given)	CFTR F508del cor 8.0
COc1ccccc1CNC(=O)c1cc(-c2ccccc2)nn1CC1CC(c2cccc([N+](=O)[O-])c2)=NO1 (stereo not given)	none
O=C(COc1ncnc2scc(-c3ccc(F)cc3)c12)NCc1ccco1	none (no result: ERAP1 HTS inh, Ecoli rRNA inh, CFTR F508del cor)
O=c1[nH][nH]cc1C=Nc1cc(Cl)ccc1O	ARNT TACC3 PPI 49 (no result: CFTR F508del cor)
CCCCN(C(=O)CCn1c(=O)oc2ccccc21)c1ccccc1	Ecoli rRNA inh -27
C[C@@H]1CN([C@@H](C)CO)C(=O)c2cc(NS(=O)(=O)c3cn(C)cn3)ccc2O[C@@H](C)CCCCO[C@H]1CN(C)C(=O)Nc1ccc(F)cc1	none (no result: PvdQ inh)
CC(C)NC(=O)Nc1ccc2c(c1)CC(=O)N([C@H](C)CO)C[C@@H](C)[C@H](CN(C)Cc1ccc(Oc3ccccc3)cc1)O2	none (no result: PvdQ inh)
COc1ccc2c3c([nH]c2c1)[C@H](CO)N(C(=O)C1CCC1)CC31CN(C(=O)NC(C)C)C1	none (no result: PvdQ inh, ARNT TACC3 PPI)
O=C(O)CSc1nnc(-c2ccncc2)n1-c1ccc(Cl)cc1	none (no result: ERAP1 HTS inh, Ecoli rRNA inh, CFTR F508del cor)

Source: PubChem
